High-throughput results (PubChem BioAssay)
Compounds with a hit are over-represented: about 3.9% of the library has one in this group of screens.
Bead autofluor = compound fluorescence in toxin protease inhibitor counterscreen; 360,000 compounds, 3.1% hits; fluorescence intensity (concentration not given with the values); compound autofluorescence counterscreen, microsphere flow cytometry; active compounds read high; in the data active = fluorescence intensity above about 16000; inconclusive = no clear call, values can overlap the other calls
BoNT-A LC inh2 = inhibitors of Botulinum neurotoxin A light chain protease; multiplex microsphere protease substrate cleavage, flow cytometry; AID 588499; inhibition, % at 10 µM; 360,000 compounds, 0.17% hits; note: plate controls were buffer without enzyme for full effect and enzyme alone for no effect
BoNT-F LC inh = blocks Botulinum neurotoxin F light chain protease | inhibition, % at 10 µM | Multiplex microsphere protease cleavage assay, flow cytometry | 360,000 compounds, 0.22% hits | AID 588497; in the data active = inhibition above about 35%, passing the limit was not always enough; inconclusive = no clear call, values can overlap the other calls; note: plate controls were buffer without enzyme for full effect and enzyme alone for no effect
Anthrax LF prot = anthrax lethal factor protease inhibition; P15917; multiplex microsphere protease cleavage assay, LF; inhibition, % at 10 µM; 360,000 compounds, 0.12% hits; note: plate controls were buffer without enzyme for full effect and enzyme alone for no effect
CCHF vOTU inh = blocks the CCHF virus ovarian tumor domain protease | CCHFV vOTU protease, Pep-AMC fluorescence | 370,000 compounds, 0.55% hits | inhibition, % at 11.5 µM; in the data active = inhibition above about 30%; note: 0% = vehicle wells with enzyme and 100% = no enzyme wells
3CLpro inhibitor = SARS-CoV 3CLpro protease inhibition; P0C6X7; recombinant SARS-CoV 3CLpro, quenched FRET peptide cleavage; AID 1706; 290,000 compounds, 0.14% hits; inhibition, % at 6 µM; in the data active = inhibition above about 12%
* = called active by the depositor; ? = inconclusive; nt = no result shown. Cut-off read from the data, not from the text of the source, unless noted: active = inhibition above about 30%; inconclusive = no clear call, values can overlap the other calls; inactive = below that.

SMILES | Bead autofluor | BoNT-A LC inh2 | BoNT-F LC inh | Anthrax LF prot | CCHF vOTU inh | 3CLpro inhibitor
CCOC(=O)c1ccc(NC(=O)C2CCCO2)cc1 (centres undefined) | 4299 | -1 | -9 | 1 | -7 | 6
CCn1nc(C)c(/C=N/NC(=O)c2nc3nc(C)cc(C)n3n2)c1C | 3405 | 3 | ? | 34* | -5 | 4
CC(C)C1Cc2c(sc(NC(=S)NC(=O)c3ccccc3)c2C#N)CO1 (centres undefined) | 2558 | -1 | -9 | 3 | 0 | 3
Cn1c(NCc2cccnc2)nc2cc(-c3cccc(C(F)(F)F)c3)sc2c1=O | 2977 | 0 | -2 | 3 | 11 | nt
Cc1ccc(S(=O)(=O)Nc2cc(-c3nn(C)c(=O)c4ccccc34)ccc2N2CCOCC2)cc1 | 22492* | ? | 4 | -4 | -16 | 3
O=C(/C=C\c1ccccc1)NCC(=O)N/N=C/c1ccc(O)cc1O | nt | nt | nt | nt | nt | 2
COc1cccc(CNc2cccc3cccnc23)c1O | 16704* | -3 | -10 | -8 | 9 | 1
CCc1ccc(C(=O)OCC(=O)N(CCOC)c2c(N)n(Cc3ccccc3)c(=O)[nH]c2=O)cc1 | 5761 | 11 | 47* | 12 | -6 | nt
O=S(=O)(CC(CN1CCCC1)N1CCCC1)c1ccc2ccccc2c1 (centres undefined) | 26003* | 3 | 7 | -4 | 0 | -8
CCOC(=O)c1c(NC(=O)c2ccccc2Br)sc2c1CCc1ccccc1-2 | 22027* | ? | 4 | -2 | -12 | -2
NC1=NC(=O)C(=Cc2ccccc2)S1 | 2815 | 0 | 0 | 3 | 10 | nt
O=C(NCc1ccco1)c1ccccc1NS(=O)(=O)c1cccs1 | 19002* | 3 | 3 | -4 | 2 | 3
COc1ccccc1CCn1cnc(-c2ccccc2OC)c1C(C)C | nt | nt | nt | nt | 26 | nt
Cc1cccc(C2=N/C(=C\c3cccs3)C(=O)O2)c1 | 4541 | 1 | 0 | 6 | 5 | -2
Cc1c(OCC(=O)OC(C)(C)C)ccc2c3c(c(=O)oc12)CCC3 | 5189 | 0 | -6 | -1 | 2 | -7
CC1CN(C(=O)CN2C(=O)NC3(CCCCCC3)C2=O)CC(C)O1 (centres undefined) | 24732* | -2 | -4 | -3 | 10 | 4
CCCCN1CCC(C#N)(Nc2ccccc2)CC1 | 24452* | -4 | -6 | 0 | -9 | -5
CCC(C)N(C)C1CCN(C(=S)Nc2cccc(SC)c2)CC1 (centres undefined) | 3540 | -1 | -6 | -4 | -9 | 4
COC(=O)[C@]1(C#N)CC(=O)N(Cc2ccc(Cl)cc2)[C@@H]1c1ccccc1 | nt | nt | nt | nt | 6 | nt
O=C(c1ccc(Br)cc1)N1CCCC(c2nc(-c3cccs3)no2)C1 (centres undefined) | 3850 | 0 | -4 | -7 | 3 | 2
CCOC(=O)/C(=C\Nc1ccc(OCc2ccccc2)cc1)NC(=O)c1ccccc1 | nt | nt | nt | nt | -4 | nt
Cc1ccccc1NC(=O)Cc1nc(CSc2nnc(C3CCCCC3)n2N)cs1 | 22506* | 1 | 0 | -1 | -5 | 4
COc1ccc(S[C@]2(C(=O)N3CCCC3)CC(=O)N(C(=O)/C=C/c3ccccc3)[C@@H]2c2ccc(OC)cc2)cc1 | nt | nt | nt | nt | -3 | nt
Cc1ccc(-c2[nH]nc3c2C(c2ccsc2)C(C#N)=C(N)O3)cc1 (centres undefined) | 9623 | -1 | -9 | -13 | 6 | 0
CCn1c(SCc2c(F)cccc2F)nc2sc3c(c2c1=O)CCCC3 | nt | nt | nt | nt | -1 | nt
SMILES | Bead autofluor | BoNT-A LC inh2 | BoNT-F LC inh | Anthrax LF prot | CCHF vOTU inh | 3CLpro inhibitor
CC(NC(=O)COC(=O)Cc1cccs1)c1ccc(F)cc1 (centres undefined) | 4469 | 3 | 12 | 0 | 6 | nt
O=C(c1cccn2c(=O)c3ccccc3nc12)N1CCN(c2ccccn2)CC1 | 23291* | -3 | -2 | 2 | -6 | -1
CCOc1ccccc1-c1nc(-c2cc3ccc(C)cc3[nH]c2=O)no1 | 16326* | 2 | 5 | 0 | -5 | 0
CCn1c(CSc2nc3ccccc3[nH]2)n[nH]c1=S | 23009* | 2 | 2 | -1 | nt | 3
CC(=O)Nc1cccc(-c2nnc(SCC(=O)N3CCCCC3)n2C)c1 | 24749* | -2 | -3 | 0 | 16 | -4
CCCc1ccc(OCc2ccc(C(=O)OC)o2)c(OC)c1 | 23181* | 1 | 1 | -2 | nt | 6
COc1ccc(NC(=O)COC(=O)C2CC2)c(OC)c1 | nt | nt | nt | nt | -11 | nt
